# Results taken from the supplement of paper PMC7724964.
# T1: SPSB2 26-221 SPRY (domain begin residue: 26, domain end residue: 221), Q99619
# T1 chain: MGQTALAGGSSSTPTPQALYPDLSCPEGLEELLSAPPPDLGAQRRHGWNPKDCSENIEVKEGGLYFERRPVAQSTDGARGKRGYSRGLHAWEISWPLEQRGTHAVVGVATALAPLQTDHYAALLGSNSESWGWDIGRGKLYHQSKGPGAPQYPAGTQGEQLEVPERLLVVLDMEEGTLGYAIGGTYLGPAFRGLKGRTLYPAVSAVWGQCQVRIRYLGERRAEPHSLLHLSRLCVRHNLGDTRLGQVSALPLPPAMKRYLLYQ
# T2: SPRED3 1-117 WH1 (domain begin residue: 1, domain end residue: 117), Q2MJR0
# T2 chain: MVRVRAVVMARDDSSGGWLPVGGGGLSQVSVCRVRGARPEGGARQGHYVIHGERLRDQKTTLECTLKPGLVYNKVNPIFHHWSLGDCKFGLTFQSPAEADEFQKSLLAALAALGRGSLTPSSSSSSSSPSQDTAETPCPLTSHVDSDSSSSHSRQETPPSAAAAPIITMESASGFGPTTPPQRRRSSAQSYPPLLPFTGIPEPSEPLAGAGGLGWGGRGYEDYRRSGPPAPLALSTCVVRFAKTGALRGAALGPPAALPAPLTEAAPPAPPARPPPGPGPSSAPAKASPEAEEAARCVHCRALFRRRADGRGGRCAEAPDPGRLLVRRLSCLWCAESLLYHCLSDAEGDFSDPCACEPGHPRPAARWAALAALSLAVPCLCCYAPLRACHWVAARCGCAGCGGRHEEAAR
# T3: SND1 650-910 TUDOR+SNase (domain begin residue: 650, domain end residue: 910), Q7KZF4
# T3 chain: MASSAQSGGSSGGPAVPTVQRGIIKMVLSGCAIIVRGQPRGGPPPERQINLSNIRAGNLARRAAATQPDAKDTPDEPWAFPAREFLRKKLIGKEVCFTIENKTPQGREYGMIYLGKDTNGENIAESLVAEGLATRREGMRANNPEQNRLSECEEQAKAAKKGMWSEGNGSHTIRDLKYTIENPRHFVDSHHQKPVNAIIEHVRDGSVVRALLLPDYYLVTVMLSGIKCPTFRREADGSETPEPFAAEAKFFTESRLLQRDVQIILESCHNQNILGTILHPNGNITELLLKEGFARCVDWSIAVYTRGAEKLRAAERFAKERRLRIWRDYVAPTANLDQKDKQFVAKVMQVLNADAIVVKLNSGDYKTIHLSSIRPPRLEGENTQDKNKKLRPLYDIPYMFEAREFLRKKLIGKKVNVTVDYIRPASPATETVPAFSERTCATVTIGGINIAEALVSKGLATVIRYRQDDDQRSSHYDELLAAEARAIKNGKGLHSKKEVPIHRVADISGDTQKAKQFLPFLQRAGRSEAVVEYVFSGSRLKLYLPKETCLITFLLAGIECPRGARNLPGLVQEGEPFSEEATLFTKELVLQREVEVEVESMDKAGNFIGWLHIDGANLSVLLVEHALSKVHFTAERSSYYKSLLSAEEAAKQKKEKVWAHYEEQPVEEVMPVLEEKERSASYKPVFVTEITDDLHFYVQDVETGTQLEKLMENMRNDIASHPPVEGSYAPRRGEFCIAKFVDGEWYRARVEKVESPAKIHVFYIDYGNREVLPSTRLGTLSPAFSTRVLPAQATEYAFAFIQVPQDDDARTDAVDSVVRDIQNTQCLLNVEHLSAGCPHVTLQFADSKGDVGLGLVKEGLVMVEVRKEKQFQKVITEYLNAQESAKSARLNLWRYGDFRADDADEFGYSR
# T4: SHC1 149-317 PID (domain begin residue: 149, domain end residue: 317), P29353
# T4 chain: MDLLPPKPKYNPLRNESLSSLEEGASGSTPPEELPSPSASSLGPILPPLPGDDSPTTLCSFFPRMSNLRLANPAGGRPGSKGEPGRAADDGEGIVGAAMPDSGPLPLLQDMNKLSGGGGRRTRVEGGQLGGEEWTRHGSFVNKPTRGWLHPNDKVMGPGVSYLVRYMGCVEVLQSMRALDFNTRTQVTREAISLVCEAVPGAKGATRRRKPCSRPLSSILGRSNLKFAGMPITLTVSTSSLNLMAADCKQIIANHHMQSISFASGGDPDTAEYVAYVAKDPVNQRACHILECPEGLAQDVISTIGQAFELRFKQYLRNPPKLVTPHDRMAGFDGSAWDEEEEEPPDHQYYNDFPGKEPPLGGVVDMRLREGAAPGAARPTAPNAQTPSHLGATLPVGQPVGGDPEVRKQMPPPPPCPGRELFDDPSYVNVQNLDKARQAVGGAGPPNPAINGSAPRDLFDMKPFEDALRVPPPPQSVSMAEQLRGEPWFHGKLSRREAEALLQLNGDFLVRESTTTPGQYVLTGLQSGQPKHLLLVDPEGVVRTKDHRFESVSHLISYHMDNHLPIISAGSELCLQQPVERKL
# T5: SPRED2 1-124 WH1 (domain begin residue: 1, domain end residue: 124), Q7Z698
# T5 chain: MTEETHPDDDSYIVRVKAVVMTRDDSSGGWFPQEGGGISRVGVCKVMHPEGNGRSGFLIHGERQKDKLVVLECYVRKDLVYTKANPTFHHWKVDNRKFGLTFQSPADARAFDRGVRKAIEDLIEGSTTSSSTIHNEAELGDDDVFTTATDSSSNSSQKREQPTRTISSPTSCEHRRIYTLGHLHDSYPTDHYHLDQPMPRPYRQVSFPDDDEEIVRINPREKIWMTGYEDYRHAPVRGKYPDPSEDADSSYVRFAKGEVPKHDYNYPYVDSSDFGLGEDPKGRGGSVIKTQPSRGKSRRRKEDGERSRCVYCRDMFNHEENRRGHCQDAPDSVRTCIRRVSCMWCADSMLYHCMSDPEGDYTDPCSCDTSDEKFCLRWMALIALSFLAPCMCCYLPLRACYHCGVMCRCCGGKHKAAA
# What was measured:
# Test in all cases: phage ELISA signal ratio (GST-PRM binding over GST background); higher = stronger binding of peptide-phage to the PRM
# [1] = biological target: T1, SPSB2 26-221 SPRY (domain begin …
# How it was run: (§1)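 Each value is the phage ELISA signal on the glutathione S-transferase (GST)-domain fusion divided by the signal on GST alone. Human peptide recognition domains were expressed in 96-well plates, fused to the C-terminus of GST, and selected against an M13 phage library carrying randomized, cysteine-free, glycine-flanked hexadecapeptides on the gene-8 major coat protein. After five selection rounds, approximately 48 individual clones from rounds 4 and 5 were tested by phage ELISA, and positive clones were sequenced.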
# [2] = biological target: T2, SPRED3 1-117 WH1 (domain begin residue: …
# How it was run: as §1
# [3] = biological target: T3, SND1 650-910 TUDOR+SNase (domain begin …
# How it was run: as §1
# [4] = biological target: T4, SHC1 149-317 PID (domain begin residue: …
# How it was run: as §1
# [5] = biological target: T5, SPRED2 1-124 WH1 (domain begin residue: …
# How it was run: as §1
binder,measurement,setting,value
EVMYDWNGNASSLLMM,phage ELISA signal ratio,[1],35.3
LDWDWVQWHFDDAMRW,phage ELISA signal ratio,[2],7.1
GDYMSMLFMQEWGPFN,phage ELISA signal ratio,[3],5.51
TPWWETTSTVMTYIKM,phage ELISA signal ratio,[2],19.4
GPMIGWNQEYIFFSEH,phage ELISA signal ratio,[4],16.2
EQWWHTPQSVQAWINS,phage ELISA signal ratio,[2],19.5
PWHARDMNGNWTQRIE,phage ELISA signal ratio,[1],12.3
AGPDWNHNRLTFNHPQ,phage ELISA signal ratio,[1],35.2
WLAQDYNNNHMWLDWK,phage ELISA signal ratio,[1],27.1
WEWKDYEKVVHFQDMK,phage ELISA signal ratio,[2],3.38
DPGWYWEPAMLEAEWA,phage ELISA signal ratio,[2],28.4
VVYTGVDHNGNMYPVR,phage ELISA signal ratio,[1],9.45
TWGWFDTGEAWSTMSM,phage ELISA signal ratio,[5],10
NTMWFDLWDINNNPLS,phage ELISA signal ratio,[1],32.3
MEVFDMNGNYPVRSRT,phage ELISA signal ratio,[1],25
HEMFLWDGETVMQVWW,phage ELISA signal ratio,[2],20.8
WREEPHFHRDENGNII,phage ELISA signal ratio,[1],28.9
PVQWGDWSYPYDLSGQ,phage ELISA signal ratio,[5],12.6
NLWPEVEPIMDNWQPS,phage ELISA signal ratio,[5],6.67
WTWMGDEEVFYHESLL,phage ELISA signal ratio,[2],23.8
FEEMELVGDLNNNMMP,phage ELISA signal ratio,[1],32.8
EPDYGTAWFQHMMQEW,phage ELISA signal ratio,[2],31
MGQLQDMQNNNWVPIV,phage ELISA signal ratio,[1],33.8
DFNNNTGPRLAAETIV,phage ELISA signal ratio,[1],11.5
RSDYARDANGNMVVEF,phage ELISA signal ratio,[1],21.3
EWNKNLHWFEVFDQEV,phage ELISA signal ratio,[4],20.3
MWMWDGMQVVHLFEQY,phage ELISA signal ratio,[2],20.5
IVDTYWAMENNNVGTV,phage ELISA signal ratio,[1],29.6
